Source: PubChem BioAssay
rCAG RNA binder – binds r(CAG) RNA repeats | r(CAG) RNA repeat, TO-PRO-1 dye displacement fluorescence | inhibition, % at 3 µM | actives 1.3% (n = 370,000) | AID 651821;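 active = inhibition above the plate cutoff, the mean of all test compounds on that plate plus 3 SD, cut at about 35% in these data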;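 also: higher means more dye released from RNA so lower well fluorescence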
FAS-TE inh – blocks the thioesterase domain of human fatty acid synthase. inhibition, % at 15 µM. recombinant FAS-TE, OMFH fluorogenic substrate, fluorescence endpoint. P49327. AID 602261. actives 0.67% (n = 360,000);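 active = compounds whose normalised, plate-corrected inhibition of enzyme fluorescence in the single-dose primary screen is 50% or more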
Target sequence (P49327 whole entry, looked up, the tested form may be a part): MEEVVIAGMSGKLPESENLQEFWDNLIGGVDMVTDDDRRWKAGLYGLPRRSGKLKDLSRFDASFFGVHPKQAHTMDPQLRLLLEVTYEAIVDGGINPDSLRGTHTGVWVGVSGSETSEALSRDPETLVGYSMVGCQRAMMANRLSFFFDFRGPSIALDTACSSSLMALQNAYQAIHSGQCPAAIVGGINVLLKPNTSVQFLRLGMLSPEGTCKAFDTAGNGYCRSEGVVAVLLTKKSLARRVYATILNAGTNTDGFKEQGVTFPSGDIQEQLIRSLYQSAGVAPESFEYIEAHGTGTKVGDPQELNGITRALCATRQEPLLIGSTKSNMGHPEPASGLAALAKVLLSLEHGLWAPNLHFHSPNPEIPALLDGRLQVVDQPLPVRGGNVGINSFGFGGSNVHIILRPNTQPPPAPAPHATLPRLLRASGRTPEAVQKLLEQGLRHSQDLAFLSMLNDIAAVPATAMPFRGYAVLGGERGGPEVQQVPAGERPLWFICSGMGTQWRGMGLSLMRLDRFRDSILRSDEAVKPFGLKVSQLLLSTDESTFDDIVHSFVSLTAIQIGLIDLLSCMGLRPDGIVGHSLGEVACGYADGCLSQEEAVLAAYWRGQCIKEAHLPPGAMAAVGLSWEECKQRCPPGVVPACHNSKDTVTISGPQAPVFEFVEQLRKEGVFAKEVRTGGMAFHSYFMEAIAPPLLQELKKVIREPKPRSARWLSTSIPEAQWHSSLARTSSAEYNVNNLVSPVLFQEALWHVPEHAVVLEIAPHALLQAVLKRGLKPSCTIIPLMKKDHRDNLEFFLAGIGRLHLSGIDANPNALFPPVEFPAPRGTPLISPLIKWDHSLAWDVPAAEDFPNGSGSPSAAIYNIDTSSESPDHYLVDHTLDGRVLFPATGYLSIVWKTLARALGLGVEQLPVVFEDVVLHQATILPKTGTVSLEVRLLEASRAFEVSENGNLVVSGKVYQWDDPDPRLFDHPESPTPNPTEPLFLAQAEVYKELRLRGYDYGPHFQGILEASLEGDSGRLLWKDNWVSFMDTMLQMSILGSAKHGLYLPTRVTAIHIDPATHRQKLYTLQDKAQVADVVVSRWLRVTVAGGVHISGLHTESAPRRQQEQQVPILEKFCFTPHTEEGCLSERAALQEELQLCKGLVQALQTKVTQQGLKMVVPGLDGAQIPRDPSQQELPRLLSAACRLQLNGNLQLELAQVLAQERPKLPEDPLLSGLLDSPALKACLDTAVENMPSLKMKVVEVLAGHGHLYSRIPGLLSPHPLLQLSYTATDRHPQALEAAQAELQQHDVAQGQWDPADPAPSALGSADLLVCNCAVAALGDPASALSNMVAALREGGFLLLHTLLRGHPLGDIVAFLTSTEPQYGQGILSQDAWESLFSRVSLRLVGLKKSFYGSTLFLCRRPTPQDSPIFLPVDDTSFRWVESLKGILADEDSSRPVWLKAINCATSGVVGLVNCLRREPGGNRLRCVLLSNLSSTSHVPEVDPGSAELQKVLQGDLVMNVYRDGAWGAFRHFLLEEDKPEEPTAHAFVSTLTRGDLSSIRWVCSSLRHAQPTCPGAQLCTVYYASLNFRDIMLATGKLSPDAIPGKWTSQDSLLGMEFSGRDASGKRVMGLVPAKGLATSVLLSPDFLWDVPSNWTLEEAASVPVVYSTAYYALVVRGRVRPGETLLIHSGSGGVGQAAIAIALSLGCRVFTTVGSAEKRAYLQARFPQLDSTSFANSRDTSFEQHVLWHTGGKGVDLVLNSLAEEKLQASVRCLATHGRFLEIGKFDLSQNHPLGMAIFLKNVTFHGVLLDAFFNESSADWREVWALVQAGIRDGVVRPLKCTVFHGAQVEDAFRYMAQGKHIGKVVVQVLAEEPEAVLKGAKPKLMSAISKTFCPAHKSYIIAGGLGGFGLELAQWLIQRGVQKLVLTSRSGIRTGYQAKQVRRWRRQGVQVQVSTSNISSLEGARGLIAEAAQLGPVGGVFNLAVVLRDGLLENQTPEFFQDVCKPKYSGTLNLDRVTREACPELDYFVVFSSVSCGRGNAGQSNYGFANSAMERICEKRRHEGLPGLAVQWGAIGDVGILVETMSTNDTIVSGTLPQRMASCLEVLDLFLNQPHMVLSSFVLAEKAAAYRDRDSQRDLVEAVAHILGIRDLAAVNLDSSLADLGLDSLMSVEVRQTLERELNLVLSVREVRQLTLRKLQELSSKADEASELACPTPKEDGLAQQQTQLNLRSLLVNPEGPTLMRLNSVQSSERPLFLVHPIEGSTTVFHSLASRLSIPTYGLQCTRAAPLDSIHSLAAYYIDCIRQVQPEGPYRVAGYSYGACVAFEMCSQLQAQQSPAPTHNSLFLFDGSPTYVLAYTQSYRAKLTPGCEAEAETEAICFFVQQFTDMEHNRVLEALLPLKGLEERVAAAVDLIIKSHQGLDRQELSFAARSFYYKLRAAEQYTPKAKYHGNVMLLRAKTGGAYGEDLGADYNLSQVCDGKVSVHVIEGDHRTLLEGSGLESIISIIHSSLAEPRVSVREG
Myeloid diff MLP – promotes myeloid progenitor differentiation; ER-HoxA9 myeloid progenitors, lysozyme-GFP differentiation, flow cytometry; calls only at 10 µM; actives 1% (n = 360,000);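 active = normalized GFP-positive differentiation at or above the plate's own cutoff, the solvent-only control mean plus 3 SD; inconclusive = no clear call, values can overlap the other calls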;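 also: cells exposed to compound for four days before flow analysis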
MPTP inh – blocks calcium-induced mitochondrial swelling; inhibition, % at 10 µM; actives 1.4% (n = 360,000); AID 602449; isolated mouse mitochondria, Ca2+ swelling absorbance, 30 min;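 active = inhibition of 50% or more, scaled per plate between neutral and stimulator controls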
NR3A LBD binder – modulates the human NR3A ligand-binding domain | NR3A LBD differential scanning fluorimetry, Tm shift; 0% = protein alone, 100% = glycine-bound protein | Tm shift relative to glycine control, % at 25 µM | AID 1259313 | actives 2.5% (n = 340,000);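 active = melting temperature shift of at least 10% of the positive control shift, at one fixed dose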
A number is an active result; – = inactive; ? = inconclusive; · = no result given; + = active, no number. Hits are enriched below; roughly 5.7% of the tested compounds scored in any of these assays.

SMILES	rCAG RNA binder	FAS-TE inh	Myeloid diff MLP	MPTP inh	NR3A LBD binder
Cc1ccc(C)c(Nc2nc(-c3cccnc3)cs2)c1	–	–	–	–	20
c1ccc2c(c1)[nH]c1c3ccccc3sc21	–	–	–	–	23.6
CC(C)=CCc1c(-c2ccc(O)cc2O)oc2c3c(cc(O)c2c1=O)OC(C)(C)C=C3	·	·	·	·	26.7
O=S1(=O)c2ccc(Br)cc2OC2CCCN1C2 (stereo not given)	–	·	·	·	·
O=C1/C(=C/c2ccc(N3CCOCC3)o2)SC(=Nc2ccccc2)N1CCc1c[nH]c2ccccc12	·	–	+	–	–
O=C(/C=C/c1ccccc1F)c1cccc([N+](=O)[O-])c1	–	–	–	–	18.8
Cc1c(C(=O)Nc2cccc(C(F)(F)F)c2)oc2ccc(S(=O)(=O)N3CCOCC3)cc12	–	–	–	–	24.5
C[C@@H]1ON(C)[C@H]2C[C@H]3c4[nH]c5ccccc5c4CCN3C[C@@H]12	–	–	+	–	·
CC1(C)CC(=O)C2=C(C1)N(Cc1ccco1)C(=O)C2(O)C(F)(F)F (stereo not given)	–	–	–	–	68
CCN(C)C1CN(Cc2cn(Cc3cccc(C(F)(F)F)c3)nn2)S(=O)(=O)C1 (stereo not given)	–	–	–	–	·
CCCCNc1nc(N)nc(-c2cc(Cl)ccc2O)n1	–	–	–	–	18.2
Cc1cccc(NC(=O)c2ccc([N+](=O)[O-])o2)c1C	–	–	+	–	–
CCOc1cc(/C=N\Nc2ccc([N+](=O)[O-])cc2)ccc1OCC(=O)Nc1ccc(C)c(C)c1	–	–	·	–	15
O=C(COC(=O)c1ccco1)c1ccc2ccccc2c1	–	–	–	–	10
O=C(Nc1cccc(Cl)c1)c1cc(N=Nc2ccc([N+](=O)[O-])cc2Cl)ccc1O	–	–	–	–	19
Cc1cc(C)c2c(C)c(C(=O)NCc3ccncc3)oc2c1	–	–	–	–	–
CCCCCCCC#Cc1ccccc1/C=N/S(=O)c1ccc(C)cc1 (stereo not given)	·	·	·	·	16
CCn1cc(C(=O)NCC(OC)OC)c(=O)c2cc(S(=O)(=O)N3CCC(C)CC3)ccc21	–	–	+	–	–
O=C(O)c1cccc(NC(=S)NC(=O)c2ccc(-c3ccccc3)cc2)c1	–	–	–	–	–
CCOc1ccccc1NC(=O)Nc1ccc2c(c1)CCC2	–	–	+	–	–
O=C(O)C1Nc2c(O)cc(Cl)c([N+](=O)[O-])c2C2C=CCC12 (stereo not given)	100.6	–	–	–	–
CCOc1ccc(-c2nc3n(c(=O)c2C#N)CCCS3)cc1	–	–	+	–	–
O=c1cc(O)c2sc(Nc3ccc(Cl)c(F)c3)nc2[nH]1	–	–	–	–	–
CN(C)CC1CC/C(=C\c2ccc(O)cc2)C1=O (stereo not given)	–	–	?	–	–
CCCCCCOc1ccc(NC(=O)CC2C(=O)N(CC)C(=S)N2Cc2ccco2)cc1 (stereo not given)	–	–	–	–	16.3
SMILES	rCAG RNA binder	FAS-TE inh	Myeloid diff MLP	MPTP inh	NR3A LBD binder
CCCCCCCCCCC[N+](C)(C)CC/C=C1/c2ccccc2Sc2ccc(Cl)cc21	·	–	–	–	–
NC(=S)Nc1ccc(Oc2ccc(NC(N)=S)cc2)cc1	–	–	–	–	14.4
CCN(CC(=O)NCC1CCCO1)S(=O)(=O)c1ccc2ccccc2c1 (stereo not given)	–	–	–	–	–
O=C(Nc1ccc(F)cc1)Nc1nc2ncccn2c1-c1ccc(F)cc1	–	·	·	·	·
O=[N+]([O-])c1ccc(N/N=C/c2cccs2)nc1	–	–	–	–	–
CCC(C)NC(=O)C1CCN(S(=O)(=O)c2ccc3[nH]c(=O)ccc3c2)CC1 (stereo not given)	–	–	–	–	–
Cn1c(C(=O)NCc2ccco2)cc2c(=O)[nH]c3ccccc3c21	–	–	–	–	24
CCCOc1ccc(/C=N/Nc2cccc([N+](=O)[O-])c2)c(O)c1	–	–	–	–	33
CC(C)=CCC12Oc3cc(O)ccc3C1(O)Oc1cc(O)c([C@H]3C=C(C)CC(c4ccc(O)cc4O)[C@H]3C(=O)c3ccc(O)cc3O)c(O)c1C2=O (stereo not given in full)	·	·	·	·	68
O=C(N=C1SC2CS(=O)(=O)CC2N1c1ccccc1)c1cccc([N+](=O)[O-])c1 (stereo not given)	–	–	–	–	–
CC(=O)N1CCN(c2ccc(N3CCN(C(C)=O)[C@@H](C)C3)c(C)c2)[C@@H](C)C1	–	·	·	·	·
Cc1cccc(-c2cccc3c4c([nH]c23)[C@@H]2C[C@H](N(C)C(=O)C3CCCCC3)[C@H]([C@H](C)O)CN2CC4)c1	–	·	·	·	·
